# Data reported in PubChem BioAssay (NCATS).
# Results filed as inconclusive are left out. Where a call stands in place of a potency, no number is given. Unmarked numbers belong to inactive results. Activity calls are given as the source filed them. Calls come from the whole dose curve; as a rule, active = well fitted curve in the direction sought with a large enough effect; inconclusive = small, poorly fitted or top-dose-only effect, or another doubt; inactive = no such curve, though single readings can be large; an effect the other way counts as inactive or inconclusive. Where a SMILES comes first, the peptide text is derived from it.
# Experiments:
# [1] = system: Zika virus NS2B-NS3 protease (unlinked complex); experiment: Primary screen GU Rhodamine qHTS for Zika virus inhibitors: Unlinked NS2B-NS3 protease assay (AID 1347159); conditions: Recombinant ZIKV NS2B-NS3 protease, Rhodamine110 substrate fluorescence; series mostly up to 107 µM; note: nearly all actives have a fitted effect of over 60% in size; note: potency is the fitted concentration of half-maximal effect
# Outline: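 Unlinked NS2B/NS3, 25 nM; Rhod110 peptide, 1.5 microM; compounds, up to 114 microM. Reaction run 15 min at RT in 10 mM Tris-HCl pH 8.0, 0.01% Tween 20; kinetic fluorescence change fitted with a 4-parameter Hill model.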
# [2] = Confirmatory screen GU Rhodamine qHTS for Zika virus inhibitors qHTS (AID 1347157); conditions: purified enzyme assay, Rhodamine110 substrate fluorescence, 15 min; series mostly up to 114 µM; note: nearly all actives have a fitted effect of over 70% in size; note: potency is the fitted concentration of half-maximal effect
# Outline: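 In dose–response format, inhibition of unlinked protease (25 nM) was measured with 1.5 microM bis-peptide Rhodamine110 substrate. Aprotinin served as the intraplate control.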
# [3] = Confirmatory screen NINDS Rhodamine qHTS for Zika virus inhibitors (AID 1347161); conditions: purified enzyme assay, Rhodamine110 substrate fluorescence, 15 min; series mostly up to 114 µM; note: nearly all actives have a fitted effect of over 60% in size; note: potency is the fitted concentration of half-maximal effect;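 for activity change, negative = inhibition: purified Zika NS2B-NS3 protease with linked NS2B cofactor domain and Rhodamine110 peptide substrate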
# Outline: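 In 10 mM Tris-HCl pH 8.0 containing 0.01% Tween 20, linked NS2B-NS3 protease (25 nM final) is exposed to test compounds for 15 min. Cleavage of 1.5 microM Rhodamine110 substrate is tracked by fluorescence over 15 min.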
# [4] = Tertiary RLuc qRT-PCR qHTS assay for Zika virus inhibitors (AID 1347169); conditions: infected Vero cells, reporter luminescence, 48-72 h; series mostly up to 45.9 µM; note: top concentration of the series differs between compounds; nearly all actives have a fitted effect of over 55% in size
# Outline: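 Luminescence read-out: live-cell Renilla luciferase substrate applied to infected Vero cells, signal measured after 1-1.5 hrs. Cells had received compound before ZIKV-RLuc (Cambodian strain, MOI 1-2) infection and were incubated 48-72 hrs at 37 degrees C.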
# [5] = system: Zika virus NS2B-NS3 protease (linked construct); experiment: Primary screen NINDS Rhodamine qHTS for Zika virus inhibitors (AID 1347160); conditions: purified NS2B-NS3 protease, Rhodamine110 substrate fluorescence; series mostly up to 33.1 µM; note: potency is the fitted concentration of half-maximal effect; nearly all actives have a fitted effect of over 55% in size
# Outline: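 Single-chain NS2B-NS3 protease, 25 nM, pH 8.0; compounds preincubated 15 min. Activity: Rhodamine110 release from 1.5 microM substrate over 15 min, room temperature, data fitted to 4-parameter Hill.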
# [6] = system: Zika virus NS2B-NS3 protease (linked); experiment: 384 well plate NINDS AMC confirmatory qHTS for Zika virus inhibitors (AID 1347163); conditions: Recombinant NS2B-NS3 protease, Ac-VKTGKR-AMC fluorescence; series mostly up to 100 µM; note: potency is the fitted concentration of half-maximal effect; nearly all actives have a fitted effect of over 50% in size
# Outline: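 Fluorescence at 355/460 nm was read after 25 minutes of cleavage of 30 microM Ac-VKTGKR-AMC at room temperature, in the dark. Before substrate addition, compounds (up to 1 mM final) sat ~15 minutes with 5, 30 or 60 nM linked protease. Signals were normalized to no-enzyme and no-inhibitor wells.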
# [7] = system: Zika virus NS2B-NS3 protease (linked construct); experiment: 384 well plate NINDS Rhodamine confirmatory qHTS for Zika virus inhibitors (AID 1347164); conditions: rhodamine-110 peptide substrate fluorescence; series mostly up to 100 µM;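 note: fluorescence from protease cleavage of Ac-LKRR-rhodamine 110 substrate; potency is the fitted concentration of half-maximal effect; nearly all actives have a fitted effect of over 65% in size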
# Outline: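 Fluorescence read at ex 485 nm/em 538 nm, 25 min after adding 10 microM Ac-LKRR-Rd substrate at room temperature in the dark; signal normalized to no-enzyme and no-inhibitor controls. Enzyme final 5, 30 or 60 nM; compounds, ~15 min preincubation.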
# [8] = Vero cells viability qHTS for Zika virus inhibitors (AID 1347167); conditions: cytotoxicity counter-screen (Zika); series mostly up to 45.9 µM
# Outline: (§1)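 Luminescent ATP readout (CellTiter Glo) after 30 min at 37 degrees C gives viability; cells in DMEM + 4% FBS were treated 24 to 48 hours with compound, following overnight attachment.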
# [9] = HepG2 cells viability qHTS for Zika virus inhibitors (AID 1347168); conditions: Zika counter-screen; series mostly up to 45.9 µM
# Outline: as §1
compound,measurement,setting,value
CC(C)(C)NS(=O)(=O)c1ccc(-c2ccc3[nH]nc(N)c3c2)cc1,Potency,[1],inactive
CC(C)C1CCC(C(=O)N[C@@H](Cc2ccccc2)C(=O)O)CC1 (stereo partly specified),Potency,[1],31.6 µM (active)
COC(=O)[C@]1(C)CCC[C@@]2(C)C(=O)CC[C@H]3C(=O)C=C(CC[C@@H]21)C3O (stereo partly specified),Potency,[1],inactive
CSCC[C@H](NC(=O)[C@H](CO)NC(=O)[C@H](CCC(=O)O)NC(C)=O)C(=O)N[C@H](C=O)CC(=O)O (Ac-ESMD-aldehyde),"activity change, negative = inhibition",[2],8.12% [at 22 µM]
same,"activity change, negative = inhibition",[3],12.5% [at 22.2 µM]
same,"activity change, negative = inhibition",[4],-0.374% [at 5.25 µM]
COc1cc2c(c(OC)c1O)C(c1ccc(O)cc1)C1C(=O)OC3C(COC(=O)C1=C2)OC(CO)(OC1OC(COC(=O)/C=C/c2ccc(OC4OC(C)C(O)C(O)C4O)cc2)C(O)C(O)C1O)C3O (stereo unspecified),Potency,[2],7.44 µM (active)
same,Potency,[1],inactive
same,Potency,[3],7.44 µM (active)
same,Potency,[4],inactive
COc1cc(/C=C/C(=O)O[C@@H]2C[C@](O)(C(=O)O)C[C@@H](O)[C@H]2O)ccc1O,Potency,[1],inactive
COc1cc(C(=O)OC[C@@]2(O)CO[C@@H](O[C@H]3[C@H](Oc4ccc(O)cc4)O[C@H](CO)[C@@H](O)[C@@H]3O)[C@@H]2O)cc(OC)c1O,Potency,[1],inactive
Cc1c(Cc2ccc3ccccc3n2)c2cc(F)ccc2n1CC(=O)O,Potency,[1],35.5 µM (active)
CC(C)(O)C(O)C(=O)OCc1ccc(O[C@@H]2O[C@H](CO)[C@@H](O)[C@H](O)[C@H]2O)cc1 (stereo partly specified),Potency,[1],inactive
COc1cc(Cc2cnc(N)nc2N)c(C(C)C)cc1OC,Potency,[1],inactive
CC(C)CC(c1c(O)c(C=O)c(O)c(C=O)c1O)C1CCC(C)(O)C2CC(C(C)(C)O)CCC12C (stereo unspecified),Potency,[2],3.41 µM (active)
same,Potency,[5],5.01 µM (active)
same,Potency,[3],3.41 µM (active)
same,Potency,[6],50.1 µM (active)
same,Potency,[7],15.8 µM (active)
same,outcome,[8],inactive
same,outcome,[9],inactive
same,Potency,[4],inactive
CC1CC=C2C1CC1(O)C(=O)CC2(C)C1(C)CO (stereo unspecified),Potency,[1],35.5 µM (active)
CC1(C)C[C@H]2C=C(C=O)[C@]3(C(=O)O)C[C@]3(C)[C@H]2C1,Potency,[1],22.4 µM (active)
CC(/C=C/C=C(\C)C(=O)O[C@@H]1O[C@H](CO[C@@H]2O[C@H](CO)[C@@H](O)[C@H](O)[C@H]2O)[C@@H](O)[C@H](O)[C@H]1O)=C\C=C\C=C(C)\C=C\C=C(/C)C(=O)O[C@@H]1C[C@](O)(C(=O)O)C[C@@H](O)[C@H]1OC(=O)/C=C/c1ccc(O)c(O)c1,Potency,[1],1.78 µM (active)
Cc1sc(C)c(C(=O)NC2(c3ccc(C(=O)O)cc3)CC2)c1Cc1ccc(C(F)(F)F)cc1,Potency,[1],17.8 µM (active)
C/C1=C\CC(C)(C)/C=C/C/C(C(=O)O)=C/CC1,Potency,[1],14.1 µM (active)
C[C@@H]1O[C@@H](O[C@H]2[C@H](O[C@H]3[C@H](O[C@H]4CC[C@@]5(C)C(CC[C@]6(C)C5CC=C5[C@@H]7CC(C)(C)C[C@@H](O)[C@]7(C)CC[C@]56C)[C@@]4(C)CO)O[C@H](C(=O)O)[C@@H](O)[C@@H]3O)O[C@H](C(=O)O)[C@H](O)[C@@H]2O)[C@H](O)[C@H](O)[C@H]1O (stereo partly specified),Potency,[1],inactive
CC(C)(Oc1ccc(-c2nc3cc(Cl)ccc3s2)cc1)C(=O)O,Potency,[1],35.5 µM (active)
NC(=O)[C@H](Cc1ccccc1)NC(=O)[C@H](CCCN=C(N)N)NC(=O)C12CC3CC(CC(C3)C1)C2,"activity change, negative = inhibition",[1],-7.71% [at 19.1 µM]
CN1CCN(c2nc(-c3ccc(C(=O)NC4(C(=O)NCC#N)CCCCC4)cc3)cs2)CC1,Potency,[1],inactive
CCCC(=O)Nc1cccc(NC(=O)c2ccccc2Br)c1,Potency,[1],inactive
C=C[C@H]1[C@H](O[C@@H]2O[C@H](CO)[C@@H](O)[C@H](O)[C@H]2O)OC=C(C(=O)OC)[C@H]1CCO,Potency,[1],inactive
CC(=O)N[C@H](Cc1c[nH]c2ccccc12)C(=O)OCc1cc(C(F)(F)F)cc(C(F)(F)F)c1,Potency,[1],inactive
COc1c(-c2ccc(O)cc2)cc(OC)c2c1oc1cc(O)c(OC3OC(CO)C(O)C3O)cc12 (stereo unspecified),Potency,[1],15.8 µM (active)
CC1=C2C3OC(=O)C(C)C3(O)CCC2(C)CCC1 (stereo unspecified),Potency,[1],inactive
O=C(OC(C(F)(F)F)C(F)(F)F)N1CCN(Cc2cccc(Oc3ccccc3)c2)CC1,Potency,[1],inactive
CC1=C2C[C@@]3(C)[C@@H](CCC[C@@H]3C)C[C@@]2(O)OC1=O,Potency,[1],inactive
COc1ccc2c(c1)C=C1Cn3c-2c(C2CCCCC2)c2ccc(cc23)C(=O)NS(=O)(=O)N(C)CCOCCN(C)C1=O,Potency,[1],2.51 µM (active)
c1cc(-c2cc(C3CCNCC3)[nH]n2)ccn1,Potency,[1],inactive
CC1(C)CC[C@]2(C(=O)O)CC[C@]3(C)C(=CCC4[C@@]5(C)CC[C@H](O[C@H]6O[C@H](C(=O)O)[C@@H](O)[C@H](O[C@@H]7O[C@H](CO)[C@H](O)[C@H](O)[C@H]7O)[C@H]6O)C(C)(C)C5CC[C@]43C)[C@@H]2C1 (stereo partly specified),Potency,[1],8.91 µM (active)
Nc1nc(COC(=O)c2ccc([N+](=O)[O-])cc2)nc(Nc2ccccc2)n1,Potency,[1],inactive
COC(=O)C1=COC(OC2OC(CO)C(O)C(O)C2O)C2C(COC(=O)/C=C/c3ccc(O)cc3)C(O)C(O)C12 (stereo unspecified),Potency,[1],inactive
C=CC(C)(CC/C=C(\C)C(=O)OC)OC1OC(COC(=O)CC(C)(O)CC(=O)O)C(O)C(O)C1O (stereo unspecified),Potency,[1],inactive
C=C1CC[C@@H]2C(C)(C)CCC[C@@]2(C)[C@@H]1CC/C(=C/C(=O)OC)COC(C)=O,Potency,[1],inactive
COc1cc(C2Oc3c(OC)cc(CCCO)cc3C2CO)ccc1O (stereo unspecified),Potency,[1],39.8 µM (active)
CCCCNc1nc(N)c2[nH]c(=O)n(Cc3ccc(OCCN(C)C)nc3)c2n1,Potency,[1],inactive
CC1CCC2(C)CCC3(C)C(=CCC4C5(C)CCC(O)C(C)(C(=O)O)C5CCC43C)C2C1C (stereo unspecified),Potency,[1],8.91 µM (active)
COc1cc(O)cc(C)c1C(=O)OC1C(CO)OC(n2ccc(=O)[nH]c2=O)C1OC(C)=O (stereo unspecified),Potency,[1],inactive
O=C(O)/C=C/c1ccc2occc2c1O[C@@H]1O[C@H](CO)[C@@H](O)[C@H](O)[C@H]1O,Potency,[1],inactive
